Compound activity (PubChem)
A selection: hits, their analogues and other compounds. The true share with any hit is near 12%.
G9a inh – qHTS Assay for Inhibitors of Histone Lysine Methyltransferase G9a. actives 8.8% (n = 350,000). Potency, µM (highest dose often 102 µM), for inactives: at the top dose activity, negative = inhibition, hits mostly inhibitors. Histone-lysine N-methyltransferase EHMT2 (Homo sapiens), Q96KQ7. G9a H3K9 monomethylation, AlphaScreen, 2 h; further: on the % scale 0 is the no-effect control and ±100 the full control effect; nearly all actives have a fitted effect of over 75% in size
Target sequence (Q96KQ7 913-1193 limits assumed): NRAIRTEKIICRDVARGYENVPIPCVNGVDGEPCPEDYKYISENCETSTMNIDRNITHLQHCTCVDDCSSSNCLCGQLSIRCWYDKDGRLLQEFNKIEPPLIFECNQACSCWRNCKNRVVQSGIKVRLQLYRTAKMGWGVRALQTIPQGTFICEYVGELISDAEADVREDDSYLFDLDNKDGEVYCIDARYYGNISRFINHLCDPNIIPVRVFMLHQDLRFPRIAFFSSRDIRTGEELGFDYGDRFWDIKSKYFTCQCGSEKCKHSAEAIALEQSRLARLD
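Methyltransferase reactions run at room temperature for 2 h (20 nM enzyme, 500 nM biotin-H3K9 peptide, 20 uM SAM) after a 15 min compound preincubation; product detected by AlphaScreen beads and anti-H3K9me1 antibody.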
L3MBTL1 block – qHTS Assay for the Inhibitors of L3MBTL1; Lethal(3)malignant brain tumor-like protein 1 (Homo sapiens), Q9Y468; AlphaScreen L3MBTL1–H3K9me1 peptide binding; Potency, µM (titrated, usually from 57.1 µM), for the others: at the top dose activity, negative = inhibition, most hits filed as inhibitors; actives 0.66% (n = 230,000); AID 485360, 2010; further: on the % scale 0 is the no-effect control and ±100 the full control effect; nearly all actives have a fitted effect of over 60% in size
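L3MBTL1 50 nM + b-AHA-H3(1-15)K9me1 75 nM, 30 min RT; compound added, 30 min RT; streptavidin donor/Ni-chelate acceptor beads 10 ug/mL each final, 30 min RT dark; AlphaScreen read.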
JMJD2A Tudor inh – qHTS Assay for Inhibitors of JMJD2A-Tudor Domain | AlphaScreen JMJD2A-Tudor / H3K4me3 peptide binding | Potency, µM (titrated, usually from 114 µM), for the others: at the top dose activity change, negative = inhibition, hits mostly inhibitors | actives 4.4% (n = 390,000); further: on the % scale 0 is the no-effect control and ±100 the full control effect; nearly all actives have a fitted effect of over 50% in size
BAZ2B inh – qHTS Assay for Inhibitors of BAZ2B. AlphaScreen BAZ2B-H3K14Ac peptide displacement. Potency, µM (highest dose often 114 µM), without a hit: top-dose activity change, negative = inhibition, hits mostly inhibitors. actives 4.4% (n = 360,000). AID 504333, 2011; further: on the % scale 0 is the no-effect control and ±100 the full control effect; nearly all actives have a fitted effect of over 60% in size
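Multi-concentration screen (max 110 uM) measuring displacement of acetylated histone H3 peptide from BAZ2B by AlphaScreen, using 50 nM protein, 50 nM peptide and 10 ug/mL streptavidin donor plus Ni-chelate acceptor beads.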
HP1b chromo inh – HTS for Inhibitors of HP1-beta Chromodomain Interactions with Methylated Histone Tails. Chromobox protein homolog 1 (Homo sapiens), P83916. AlphaScreen HP1-beta / biotin-H3K9me3 peptide binding. Potency, µM (top dose mostly 114 µM), inactives show at the top dose activity change, negative = inhibition, hits mostly inhibitors. actives 0.56% (n = 390,000). AID 540317, 2011; further: nearly all actives have a fitted effect of over 70% in size
Target sequence (P83916 whole entry, looked up): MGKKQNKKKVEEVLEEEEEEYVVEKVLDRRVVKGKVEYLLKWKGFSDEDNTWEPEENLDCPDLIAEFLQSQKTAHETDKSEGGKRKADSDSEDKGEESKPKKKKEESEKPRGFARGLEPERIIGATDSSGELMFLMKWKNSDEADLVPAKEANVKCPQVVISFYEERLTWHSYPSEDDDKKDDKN
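AlphaScreen: HP1-beta (50 nM) preformed 30 min with biotin-H3(1-18)K9me3 peptide (50 nM) in PBS pH 7.4, 0.01% Tween-20. Compound added for 30 min at RT, then streptavidin donor/nickel chelate acceptor beads (10 ug/mL) for 30 min.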
Sfp PPTase inh – qHTS Assay for Inhibitors of Bacillus subtilis Sfp phosphopantetheinyl transferase (PPTase); 4'-phosphopantetheinyl transferase ffp (Bacillus subtilis), Q9F4F7; Biochemical Sfp PPTase activity, qHTS; Potency, µM, for inactives: largest response in the series, negative = inhibition, most hits filed as inhibitors; actives 3.5% (n = 310,000);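 further: the enzyme is Sfp with the accession as filed and its product quenches rhodamine fluorescence; 0% = enzyme reaction without inhibitor and -100% = no enzyme wells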
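Step 1, compound plus 15 nM Sfp-PPTase, 15 min, room temperature. Step 2, add rhodamine-CoA (5 uM) and BHQ-2-YbbR (12.5 uM). Step 3, read 525/598 nm fluorescence at 0 and 30 min.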
* hit, by the source's call; [ ] = dose if it differs, or a comment. The call rests on the fitted dose curve; in most records, active means well fitted curve in the direction sought with a large enough effect; inconclusive means small, poorly fitted or top-dose-only effect, or another doubt; inactive means no such curve, though single readings can be large; an effect the other way counts as inactive or inconclusive. Potency means the concentration at half of the fitted maximal effect.

Screening NS(=O)(=O)c1ccc(CNC(=O)c2ccccc2SCC(=O)N2CCCC2)cc1 returned G9a inh 35µM*, L3MBTL1 block 4%, JMJD2A Tudor inh -4%, BAZ2B inh 15% and HP1b chromo inh 26%.
`Cc1cc(OCC(=O)NNC(=S)NC(=O)c2cccs2)ccc1Cl` gave G9a inh 32µM*, JMJD2A Tudor inh -16%, BAZ2B inh -1%, HP1b chromo inh 12% and Sfp PPTase inh 14%.
CCOC(=O)CCCCC(=O)c1[nH]c(=O)[nH]c1CSc1nnc2c3cc(Br)ccc3n(C)c2n1 was read as G9a inh 28µM*, L3MBTL1 block inconclusive, BAZ2B inh -67% and Sfp PPTase inh inconclusive.
Screening O=C(O)CNS(=O)(=O)c1ccc2c(c1)CCCC2 returned G9a inh -32%, L3MBTL1 block -1%, JMJD2A Tudor inh -15%, BAZ2B inh -18%, HP1b chromo inh 22% and Sfp PPTase inh 14%.
For CCOc1ccc(-c2cc(C(=O)N3CCN(S(=O)(=O)c4cc(Cl)ccc4OC)CC3)[nH]n2)cc1 the results were G9a inh -28%[59 µM], JMJD2A Tudor inh -13%, BAZ2B inh -1% and HP1b chromo inh 4%.
CCCCN(C)CC(O)Cn1cc(/C=C/C(=O)c2cccs2)c2ccccc21 (stereo not drawn) was read as G9a inh 7%[59 µM], L3MBTL1 block -5%, JMJD2A Tudor inh -27%, BAZ2B inh -8%, HP1b chromo inh 14% and Sfp PPTase inh 20µM*.
Screening COc1ccc(S(=O)(=O)NCCS(=O)(=O)N2CCN(c3ccccc3F)CC2)cc1 returned G9a inh 4%[59 µM], JMJD2A Tudor inh -15%, BAZ2B inh 0% and HP1b chromo inh 6%[57 µM].
For COc1ccc2c(c1)sc1nc(-c3ccccc3)cn12 the results were G9a inh 6%[12.7 µM], L3MBTL1 block -7%, JMJD2A Tudor inh -5%, BAZ2B inh -11%, HP1b chromo inh 36% and Sfp PPTase inh 50µM*.
`COc1cc(C(=O)N2CCN(CCc3ccccn3)CC2)cc(OC)c1OC` gave G9a inh inconclusive, JMJD2A Tudor inh 5%, BAZ2B inh -15% and HP1b chromo inh inconclusive.
`CN1CCCN(Cc2ccccc2C(F)(F)F)CC1` gave G9a inh inconclusive, L3MBTL1 block -8%, JMJD2A Tudor inh 0.71µM*, BAZ2B inh 50µM*, HP1b chromo inh inconclusive and Sfp PPTase inh -28%.
For O=S(=O)(c1ccccc1)N1CCN(Cc2c(O)ccc3ccccc23)CC1 the results were L3MBTL1 block -4%, JMJD2A Tudor inh -13% and HP1b chromo inh 22%.
Screening CN(C)CCCO[C@H]1[C@@H]2OC(C)(C)O[C@@H]2O[C@@H]1[C@H](O)CO returned G9a inh 20%[21.5 µM] and Sfp PPTase inh 14%.
Screening Cc1cc(C)nc(N/N=C/C2=C(O)CC(c3ccc(F)cc3)CC2=O)n1 (stereo not drawn) returned G9a inh 1%, JMJD2A Tudor inh 32µM*, BAZ2B inh 22µM*, HP1b chromo inh 44% and Sfp PPTase inh 8%.
`Cc1c(C(=O)N(Cc2ccc(Cl)cc2)C2CCS(=O)(=O)C2)oc2ccccc12` (stereo not drawn) gave G9a inh -18%, JMJD2A Tudor inh -27%, BAZ2B inh -2%, HP1b chromo inh -9% and Sfp PPTase inh 15%.
Screening Cc1cc(C=C(C#N)C#N)c(C)n1-c1ccccc1 returned G9a inh -50%, L3MBTL1 block 0%, JMJD2A Tudor inh -14%, BAZ2B inh -4%, HP1b chromo inh 11% and Sfp PPTase inh 2%.
CCOc1cc2[nH]c(=O)n(CCCN3CCN(c4ccc(OC)cc4)CC3)c(=O)c2cc1OCC was read as G9a inh 10µM*, JMJD2A Tudor inh inconclusive, BAZ2B inh inconclusive, HP1b chromo inh -22% and Sfp PPTase inh 9%.
`COc1cc2cc(Oc3ccc4ccc(=O)oc4c3)c(=O)oc2cc1O[C@@H]1O[C@H](CO)[C@@H](O)[C@H](O)[C@H]1O` gave L3MBTL1 block 32µM*, JMJD2A Tudor inh -27% and HP1b chromo inh 14%.
CC(=O)N1CCC2(CC1)CCN(c1ccccn1)CC2 was read as G9a inh -9%[12.7 µM] and Sfp PPTase inh 16%.
Cc1ccc(S(=O)(=O)N(C)C)cc1NC(=O)c1cc(-c2ccco2)nc2ccccc12 was read as G9a inh 40µM*, JMJD2A Tudor inh inconclusive, BAZ2B inh inconclusive, HP1b chromo inh 7% and Sfp PPTase inh -6%.
O=C(CSc1nc(-c2cccs2)nc2cc(=O)[nH]n12)Nc1ccccc1F was read as G9a inh 28%[12.7 µM], L3MBTL1 block -1%, JMJD2A Tudor inh inconclusive, BAZ2B inh inconclusive and HP1b chromo inh 34%.
`CN1C(=O)N(C)c2ccc(Br)c3cccc1c23` gave G9a inh 22%, JMJD2A Tudor inh 45µM*, BAZ2B inh 7%, HP1b chromo inh 29% and Sfp PPTase inh -2%.
`COc1cc(C(=O)NC(=S)N2CCN(C)CC2)cc(OC)c1OC` gave L3MBTL1 block 0%, JMJD2A Tudor inh -3% and HP1b chromo inh 4%[57 µM].
CSc1nsc(SC)c1NC(=O)OCCc1ccccn1 was read as G9a inh inconclusive, L3MBTL1 block 0%, JMJD2A Tudor inh -9%, BAZ2B inh 4%, HP1b chromo inh 25% and Sfp PPTase inh -20%.
`CCN(Cc1ccccc1)C(=O)Cn1c(=O)n(-c2cccc(C)c2)c(=O)c2c1c1cc(OC)ccc1n2C` gave G9a inh 4%[59 µM], JMJD2A Tudor inh 12%, BAZ2B inh 5% and HP1b chromo inh 40%.
COc1ccc(O[C@H]2C=C[C@@H](c3ccccc3)O[C@@H]2CON=C(C)C)cc1 was read as Sfp PPTase inh 10%.
